# Measurements published in PubChem BioAssay AID651789 (National Center for Advancing Translational Sciences (NCATS), 2012).
# Results filed as inconclusive are left out. Active and inactive are the calls of the source. Calls follow the shape of the dose curve; as a rule, active = well fitted inhibition curve with a large enough effect; inconclusive = small, poorly fitted or top-dose-only effect; inactive = no such curve, though single readings can be large or run the other way.
# Experiment: Acumen qHTS Assay for Inhibitors of the mTORC1 Signaling Pathway in WT MEF Cells: Hit Validation; also: nearly all actives have a fitted effect of over 60% in size;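 as to activity change, negative = inhibition: phospho-rpS6 Ser235/236 immunofluorescence normalised to propidium iodide cell stain; percent of cells above a cutoff set by 7.5 nM rapamycin treated wells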
# Conditions: Acumen imaging; series mostly up to 37.3 µM; activity change, negative = inhibition: at the top concentration
# Procedure, shortened: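 Read-out is immunofluorescent phospho-rpS6 (Ser235/236) normalised to PI-stained cell number, reported as % active cells using a 7.5 nM rapamycin threshold. Cells: WT or Tsc2-/-, p53-/- MEFs, compound-exposed 24 h at 37C; PI count also tracks viability.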
# Potency is read from the fitted curve at half-maximal effect.
SMILES,"activity change, negative = inhibition",Potency
CCOc1ccc(CCNC(=O)CCc2c(C)nc3cc(-c4ccccc4OC)nn3c2C)cc1,1.97% (inactive),
Cc1ccc(-c2cc(C(=O)N3CCN(c4ccccc4)CC3)c3ccccc3n2)cc1C,-2.1% (inactive),
CC(C)OCCCn1c(=O)c2ccccc2n2c(-c3ccc(F)cc3)nnc12,8.37% (inactive),
CCCc1oc2ccc(NS(=O)(=O)c3ccc(OC)cc3)cc2c1C(=O)OCC,,0.585 µM (active)
COc1ccc(C2CC(=O)c3c([nH]c(C(=O)OC4CCCCCC4)c3C)C2)cc1OC (stereo not given),-4.62% (inactive),
CCOC(=O)c1c(NC(=O)c2cc(CC)on2)sc(C(C)=O)c1C,13.1% (inactive),
Cc1ccc(CN2C(=O)C(=O)c3cc(Br)cc(C)c32)cc1,-25.5% (inactive),
CCCN1C(=O)C(Cc2nc3ccccc3c(=O)n2CC)c2cc(Br)ccc21 (stereo not given),59.6% (inactive),
CS(=O)(=O)N(CC(=O)NCCc1ccccc1)c1cc(C(F)(F)F)ccc1Cl,-10.1% (inactive),
CCCOc1cccc(C2c3c(-c4ccccc4O)n[nH]c3C(=O)N2Cc2ccco2)c1 (stereo not given),-6.4% (inactive),
COc1cccc(/C=C(\C#N)c2nc3ccc(C)cc3[nH]2)c1,-27.4% (inactive),
COc1ccc(-c2nc(CCNC(=O)c3c(F)cccc3Cl)cs2)cc1,2.92% (inactive),
COc1ccccc1CNC(=O)CCCn1c(=O)c2cccn2c2ccccc21,3.82% (inactive),
Cc1ccc(NC(=O)Nc2cccs2)c(C)c1,12.2% (inactive),
CCc1ccc(NC(=O)C2CCCN(S(=O)(=O)c3c(C)noc3/C=C/N(C)C)C2)cc1 (stereo not given),,2.07 µM (active)
C#CC(C)(CC)NC(=O)Cn1nnc(-c2ccc(OCc3c(F)cccc3Cl)cc2)n1 (stereo not given),2.29% (inactive),
COc1ccc(CC(=O)Nc2sc3c(c2C(=O)Nc2ccccc2)CCCCC3)cc1,,13.1 µM (active)
O=C(CC(NCc1cccnc1)C(=O)O)Nc1ccc(O)cc1 (stereo not given),42% (inactive),
CN(C)CCN(Cc1ccco1)C(=O)c1cc2c(s1)-c1ccccc1OC2,1.53% (inactive),
COc1cc(C(=O)NC(c2ccccc2Cl)c2cc(Cl)c3cccnc3c2O)cc(OC)c1OC (stereo not given),-10.6% (inactive),

SMILES,"activity change, negative = inhibition",Potency
COC(=O)c1c(C)oc2ccc(N(C(=O)c3ccncc3)S(=O)(=O)c3ccc(OC)cc3)cc12,,4.14 µM (active)
CN1CCN(C2(CNC(=O)COc3ccc(C(C)(C)C)cc3)CCCCC2)CC1,-2.29% (inactive),
c1ccc(N2CCN(c3ncnc4[nH]ncc34)CC2)cc1,-11.7% (inactive),
CCOc1ccc(NC(=O)N(Cc2c[nH]c3ccccc23)C2CCCCCC2)cc1,-4.58% (inactive),
Cn1nnnc1SCCCNCc1ccccc1OCc1ccc(Cl)cc1,-8.66% (inactive),
CCc1ccc(C(=O)CC2(O)C(=O)N(CCc3ccccc3)c3ccc(Cl)cc32)cc1 (stereo not given),-18.7% (inactive),
Cc1ccc2nc(-c3cccc(NC(=O)c4cccc5ccccc45)c3)oc2c1,47.2% (inactive),
Cc1ccc(Nc2nc(C(N)=O)c(NC(=O)c3ccccc3Br)s2)cc1,,3.69 µM (active)
CCCCOc1ccc(Cn2c(=O)sc3ccccc32)cc1,14.4% (inactive),
Cc1nn(CC(=O)NCc2ccccc2Cl)c(=O)c2cccn12,-4.58% (inactive),
O=C(Nc1ccc2oc(-c3ccc4ccccc4c3)nc2c1)c1cc(Br)ccc1Cl,,13.1 µM (active)
COc1ccc2cc(CNc3ccccc3)c(=O)n(CC(=O)Nc3ccc(C)cc3C)c2c1,-22.6% (inactive),
COc1ccccc1NC(=O)C1=C(C)Nc2nc(SCc3ccccc3)nn2C1c1cccs1 (stereo not given),-3.05% (inactive),
Cc1ccc(C)c(S(=O)(=O)NCC(c2ccco2)S(=O)(=O)c2ccc(F)cc2)c1 (stereo not given),1.81% (inactive),
CCc1nn(CC(=O)NCc2ccccc2)c(=O)c2cccn12,10.7% (inactive),
Cc1ccc2sc(N(CCCN(C)C)C(=O)c3ccco3)nc2c1C,-15.6% (inactive),
COc1ccccc1N1CCN(Cc2cc(COC(C)C)c3cccnc3c2O)CC1,,2.93 µM (active)
CCCCOC(=O)c1ccc(NC(=O)c2ccc3c(c2)CCN3S(=O)(=O)c2ccccc2)cc1,4.42% (inactive),
COc1ccc(NC(=O)CSc2nc3ccccc3n2Cc2cccc(OC)c2)cc1,-26.4% (inactive),
CCOC(=O)c1ccc2ncc(C(=O)OCC)c(NCCc3ccc(OC)c(OC)c3)c2c1,10.7% (inactive),
